# Measurements published in PubChem BioAssay (Tox21).
# Where “and” joins values, the source holds several entries; their conditions need not be identical. Identical values can stand only once. Inconclusive results are not listed. Some compounds were tested as several samples or in several runs, with calls that do not always agree. Calls of active or inactive are those of the source. Calls follow the shape of the dose curve; as a rule, active = well fitted cell-killing curve with a large enough effect in the repeat runs; inconclusive = weak or mixed curves, or effect the other way; inactive = flat fitted curve, though single readings scatter.
# Experiment: qHTS assay to identify small molecule antagonists of the androgen receptor (AR) signaling pathway using the MDA cell line in the presence of 0.5 nM R1881 - cell viability counter screen (AID 1259242); also: nearly all actives have a fitted effect of over 45% in size
# Conditions: MDA-kb2 viability, CellTiter-Fluor protease fluorescence, 16 h; series mostly up to 92.4 µM; viability change, negative = cytotoxic: at the top concentration
# From the text: U.S. Tox21 Program National Center for Advancing Translational Sciences [NCATS] NIH Chemical Genomics Center [NCGC] U.S. Environmental Protection Agency [EPA] National Institutes of Environmental Health Sciences [NIEHS] National Toxicology Program [NTP] U.S. Food and Drug Administration [FDA] Tox21 Assay Overview: Androgen receptor (AR) is an important member of the nuclear receptor family. Its signaling plays a critical role in AR-dependent prostate cancer and other androgen related diseases. Considerable attention has been given in the past decades to develop methods to study and screen for the environmental chemicals that have the potential to interfere with metabolic homeostasis, reproduction, developmental and behavioral functions. Therefore AR binding assay for screening androgen antagonists can be used to identify potential endocrine disruptors. MDA-kb2 cells (from ATCC, deposited by Wilson et al.) were used to screen for AR inhibitors against Tox21 compound libraries. These cells are human breast carcinoma cells that were stably transfected with a luciferase reporter gene under control of the MMTV promoter that contains response elements for both androgen receptor (AR) and glucocorticoid receptor (GR). The current screening for identification of AR inhibitors against Tox21 libraries used lower concentration of (0.5 nM) R1881 as a stimulator. The cytotoxicity of the Tox21 compound libraries against MDA-kb2 cell line was tested by measuring live-cell protease activity using CellTiter-Fluor assay in the same wells.
# Tox21 Assay Protocol Summary: MDA-kb2 cells (cells cultured without CO2) were dispensed at 3,000 cells/well in 4 uL of culture medium into white wall/solid-bottom 1536-well plates (Corning Life Sciences, Corning, NY) using a Multidrop Combi (ThermoFisher Scientific, Waltham, MA) dispenser. After the assay plates were incubated at a 37C and 0% CO2 for 5 hr, 23 nL of compounds dissolved in DMSO, positive controls or DMSO only was transferred to the assay plate by a Pintool station (Kalypsys, San Diego, CA). The transfer of compounds was followed by the addition of 1 uL of 0.5 nM (final concentration) agonist (R1881)/culture medium using a Flying Reagent Dispenser (FRD, Aurora Discovery, San Diego, CA). The plates were incubated at 37C and 0% CO2 for 16 hr. For cytotoxicity assay, 1 uL of CellTiter-Fluor reagent (Promega Corporation, Madison, WI) was added to each well using the FRD and after 30 min incubation at 37C and 0% CO2, The fluorescence intensity was measured using ViewLux plate reader (PerkinElmer, Shelton, CT).
# % is scaled to controls: 0 for no effect and ±100 for the full control effect; potency is read from the fitted curve at half-maximal effect.
SMILES,"viability change, negative = cytotoxic",Potency
CCCOc1nn(C(=O)NS(=O)(=O)c2ccccc2C(=O)OC)c(=O)n1C,-2.33% (inactive),
CON(C)C(=O)Nc1ccc(Br)c(Cl)c1,-1.22% (inactive),
CC1=C2[C@H]3OC(=O)[C@@H](C)[C@@H]3CC[C@@]2(C)C=CC1=O,1.46% [at 42.5 µM] (inactive),
CC(Cl)(Cl)Cl,-0.0445% (inactive),
ClCCN1CCCC1,4.81% [at 42.5 µM] (inactive),
Nc1c(Cl)c(F)nc(OCC(=O)O)c1Cl,0.131% (inactive),
CCN(CC)CCOC(=O)C(O)(c1ccccc1)c1ccccc1,-0.61% [at 42.5 µM] (inactive),
ClCCCCl,0.572% (inactive),
C[C@H](CN1CCOCC1)C(C(=O)N1CCCC1)(c1ccccc1)c1ccccc1,0.809% (inactive),
COc1ccc(CN2CCNCC2)c(OC)c1OC,0.507% [at 42.5 µM] (inactive),
CC(Cc1ccccc1)NCCn1cnc2c1c(=O)n(C)c(=O)n2C (stereo not given),4.16% (inactive),
CCSC(=O)Cl,-0.192% (inactive),
NCC1(CC(=O)O)CCCCC1,2.41% [at 42.5 µM] (inactive),
CN(CCO)CCO,-0.0924% (inactive),
Oc1ccc2c3c1O[C@H]1[C@@H](O)C=C[C@H]4[C@@H](C2)NCC[C@@]341,-0.151% (inactive),
NC(=O)CS(=O)C(c1ccccc1)c1ccccc1 (stereo not given),-1.9% [at 42.5 µM] (inactive),
C[N+]1(C)CCCCC1,-0.0264% (inactive),
CC[C@@H](CO)NC(=O)[C@@H]1C=C2c3cccc4[nH]cc(c34)C[C@H]2N(C)C1,4.57% [at 42.5 µM] (inactive),
CN(C)CCN(C)C,-1.04% (inactive),
BrCC1CO1 (stereo not given),0.847% (inactive),

SMILES,"viability change, negative = cytotoxic",Potency
CCN[C@@H](C)Cc1ccccc1,8% (inactive),
O=C(O)CBr,3.93% (inactive),
C=CCCC#N,-0.343% (inactive),
O=C1C2CC=CCC2C(=O)N1SC(Cl)(Cl)Cl (stereo not given),,inactive and 16.9 µM (active)
Cn1c(N)nc2c3cccnc3ccc21,-17% (inactive),
CCC(C(N)=O)N1CCCC1=O (stereo not given),2.45% [at 42.5 µM] (inactive),
Cc1ccc(Cl)c(O)c1,5.66% [at 42.5 µM] (inactive),
CC(Cc1ccccc1)NCCCCl (stereo not given),4.26% [at 42.5 µM] (inactive),
CCC(C)C(C)(COC(N)=O)COC(N)=O (stereo not given),6.62% [at 42.5 µM] (inactive),
ClCC1CO1 (stereo not given),7.04% (inactive),
O=C/C=C/c1ccco1,0.22% (inactive),
COc1ccc(C=O)cc1O,4.88% (inactive),
O=[N+]([O-])c1cccc(CCl)c1,0.65% (inactive),
CCN(CCO)CCO,-0.607% (inactive),
N[C@@H]1C[C@H]1c1ccccc1,3.11% [at 42.5 µM] (inactive),
Clc1nc(Cl)nc(Nc2ccccc2Cl)n1,2.25% (inactive),
COc1cccc([C@@]2(O)CCCC[C@@H]2CN(C)C)c1,9.05% [at 42.5 µM] (inactive),
C=C(Cl)CSC(=S)N(CC)CC,-1.86% (inactive),
C=C1CC[C@@]2(O)[C@H]3Cc4ccc(O)c5c4[C@@]2(CCN3CC2CC2)[C@H]1O5,1.34% [at 42.5 µM] (inactive),
CC(C)NCC(O)c1ccc([N+](=O)[O-])cc1 (stereo not given),-2.38% [at 42.5 µM] (inactive),
